The target of test [1] is T1, Casein kinase II (Homo sapiens) (UniProt P67870+P68400+P19784). Particulars: at 1 µM.
In test [2] the target is T1, Casein kinase II (Homo sapiens). As to conditions: at 10 µM.
Test [3] has as its target Casein kinase II subunit alpha' (Homo sapiens) (UniProt P19784). As to conditions: at 10 µM.
For test [4], the target named is Dual specificity protein kinase CLK2 (Homo sapiens) (UniProt P49760). As to conditions: at 1 µM.
Test [5] shares this target. Particulars: at 10 µM.
Test [6] addresses Dual specificity protein kinase CLK3 (Homo sapiens) (UniProt P49761). As to conditions: at 1 µM.
Test [7] has the same target. As to conditions: at 10 µM.
Test [8] has as its target Calcium/calmodulin-dependent protein kinase type 1 (Homo sapiens) (UniProt Q14012). Particulars: at 1 µM.
The target is the same in test [9]. Particulars: at 10 µM.
Test [10] has as its target Calcium/calmodulin-dependent protein kinase type II subunit beta (Homo sapiens) (UniProt Q13554). As to conditions: at 1 µM.
Test [11] shares this target. Particulars: at 10 µM.
Test [12] deals with Calcium/calmodulin-dependent protein kinase type II subunit gamma (Homo sapiens) (UniProt Q13555). As to conditions: at 1 µM.
Test [13] shares this target. As to conditions: at 10 µM.
Test [14] deals with Calcium/calmodulin-dependent protein kinase type II subunit delta (Homo sapiens) (UniProt Q13557). Particulars: at 1 µM.
For test [15] the target is unchanged. As to conditions: at 10 µM.
Test [16] has as its target T2, Calcium/calmodulin-dependent protein kinase type IV (Homo sapiens) (UniProt Q16566).
T2 sequence (whole entry): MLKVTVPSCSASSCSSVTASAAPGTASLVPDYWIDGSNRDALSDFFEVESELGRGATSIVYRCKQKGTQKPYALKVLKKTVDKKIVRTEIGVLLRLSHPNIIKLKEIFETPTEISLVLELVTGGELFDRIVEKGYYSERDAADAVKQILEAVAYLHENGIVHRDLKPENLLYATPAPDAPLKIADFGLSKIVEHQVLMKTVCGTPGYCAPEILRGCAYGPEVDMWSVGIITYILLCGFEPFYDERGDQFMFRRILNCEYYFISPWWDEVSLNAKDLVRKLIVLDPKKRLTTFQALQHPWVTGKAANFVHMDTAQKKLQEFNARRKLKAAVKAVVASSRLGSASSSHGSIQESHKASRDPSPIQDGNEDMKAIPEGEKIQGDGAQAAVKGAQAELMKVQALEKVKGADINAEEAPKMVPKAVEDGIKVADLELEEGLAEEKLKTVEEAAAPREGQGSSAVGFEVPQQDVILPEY
As to conditions: at 10 µM.

Test [17] concerns the target Casein kinase II subunit alpha' (Homo sapiens) (UniProt P19784). As to conditions: at 1 µM.
Test [18] deals with Tyrosine-protein kinase CSK (Homo sapiens) (UniProt P41240). Particulars: at 1 µM.
Test [19] deals with T2, Calcium/calmodulin-dependent protein kinase type IV (Homo sapiens). As to conditions: at 1 µM.
In test [20] the target is Tyrosine-protein kinase CSK (Homo sapiens) (UniProt P41240). As to conditions: at 10 µM.

Sequence of Calcium/calmodulin-dependent protein kinase type 1 (Homo sapiens) (Q14012 whole entry, looked up): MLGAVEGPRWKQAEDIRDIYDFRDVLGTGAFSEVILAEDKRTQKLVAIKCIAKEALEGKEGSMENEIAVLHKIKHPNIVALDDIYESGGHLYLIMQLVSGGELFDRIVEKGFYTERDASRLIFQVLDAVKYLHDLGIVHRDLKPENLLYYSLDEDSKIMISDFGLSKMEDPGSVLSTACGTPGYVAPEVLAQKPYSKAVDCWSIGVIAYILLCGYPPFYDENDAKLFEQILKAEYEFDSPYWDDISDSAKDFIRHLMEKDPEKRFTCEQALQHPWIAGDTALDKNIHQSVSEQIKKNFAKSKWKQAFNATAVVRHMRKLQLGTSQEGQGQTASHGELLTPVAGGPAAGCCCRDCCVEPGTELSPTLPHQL
Sequence of Calcium/calmodulin-dependent protein kinase type II subunit gamma (Homo sapiens) (Q13555 whole entry): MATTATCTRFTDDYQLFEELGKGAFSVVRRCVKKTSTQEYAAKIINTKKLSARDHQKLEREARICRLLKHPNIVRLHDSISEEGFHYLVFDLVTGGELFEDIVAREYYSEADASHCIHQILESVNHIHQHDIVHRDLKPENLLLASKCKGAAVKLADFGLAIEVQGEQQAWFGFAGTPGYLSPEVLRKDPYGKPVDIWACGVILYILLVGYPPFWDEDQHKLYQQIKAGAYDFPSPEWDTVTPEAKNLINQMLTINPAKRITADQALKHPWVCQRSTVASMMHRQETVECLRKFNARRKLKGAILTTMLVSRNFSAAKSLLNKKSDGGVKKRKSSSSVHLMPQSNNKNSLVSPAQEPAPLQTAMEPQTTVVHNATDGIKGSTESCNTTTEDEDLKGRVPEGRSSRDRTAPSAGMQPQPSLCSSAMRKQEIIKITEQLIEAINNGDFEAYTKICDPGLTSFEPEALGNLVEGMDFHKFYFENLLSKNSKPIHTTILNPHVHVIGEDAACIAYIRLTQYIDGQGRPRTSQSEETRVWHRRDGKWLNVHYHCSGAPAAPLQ
Sequence of Calcium/calmodulin-dependent protein kinase type II subunit delta (Homo sapiens) (Q13557 whole entry): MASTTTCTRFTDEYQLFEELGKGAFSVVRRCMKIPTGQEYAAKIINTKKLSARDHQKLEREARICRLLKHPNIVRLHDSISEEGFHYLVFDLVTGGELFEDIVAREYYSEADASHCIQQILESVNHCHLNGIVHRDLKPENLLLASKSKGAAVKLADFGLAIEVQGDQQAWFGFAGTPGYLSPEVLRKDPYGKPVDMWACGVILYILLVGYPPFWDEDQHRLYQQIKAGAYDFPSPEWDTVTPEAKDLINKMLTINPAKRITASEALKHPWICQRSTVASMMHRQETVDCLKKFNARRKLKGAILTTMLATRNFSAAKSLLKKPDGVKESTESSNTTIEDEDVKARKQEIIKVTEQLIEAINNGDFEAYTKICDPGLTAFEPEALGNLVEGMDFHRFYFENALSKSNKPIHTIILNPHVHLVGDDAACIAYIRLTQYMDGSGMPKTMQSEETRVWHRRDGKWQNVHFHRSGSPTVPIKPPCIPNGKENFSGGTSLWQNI
Sequence of Dual specificity protein kinase CLK3 (Homo sapiens) (P49761 whole entry, looked up): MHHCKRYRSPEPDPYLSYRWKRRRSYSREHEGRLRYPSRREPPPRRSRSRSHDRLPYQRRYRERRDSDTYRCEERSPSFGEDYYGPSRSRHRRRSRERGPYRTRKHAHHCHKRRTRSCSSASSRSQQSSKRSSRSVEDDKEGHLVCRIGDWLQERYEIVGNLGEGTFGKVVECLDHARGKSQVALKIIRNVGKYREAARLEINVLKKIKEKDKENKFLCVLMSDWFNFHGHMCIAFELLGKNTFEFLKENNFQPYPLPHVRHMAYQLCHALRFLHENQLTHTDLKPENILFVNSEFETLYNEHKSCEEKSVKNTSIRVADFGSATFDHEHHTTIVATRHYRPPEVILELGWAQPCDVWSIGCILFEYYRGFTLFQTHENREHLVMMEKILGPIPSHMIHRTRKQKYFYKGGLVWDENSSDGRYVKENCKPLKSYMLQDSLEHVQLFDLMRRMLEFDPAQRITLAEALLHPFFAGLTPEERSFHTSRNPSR
Sequence of Dual specificity protein kinase CLK2 (Homo sapiens) (P49760 whole entry, looked up): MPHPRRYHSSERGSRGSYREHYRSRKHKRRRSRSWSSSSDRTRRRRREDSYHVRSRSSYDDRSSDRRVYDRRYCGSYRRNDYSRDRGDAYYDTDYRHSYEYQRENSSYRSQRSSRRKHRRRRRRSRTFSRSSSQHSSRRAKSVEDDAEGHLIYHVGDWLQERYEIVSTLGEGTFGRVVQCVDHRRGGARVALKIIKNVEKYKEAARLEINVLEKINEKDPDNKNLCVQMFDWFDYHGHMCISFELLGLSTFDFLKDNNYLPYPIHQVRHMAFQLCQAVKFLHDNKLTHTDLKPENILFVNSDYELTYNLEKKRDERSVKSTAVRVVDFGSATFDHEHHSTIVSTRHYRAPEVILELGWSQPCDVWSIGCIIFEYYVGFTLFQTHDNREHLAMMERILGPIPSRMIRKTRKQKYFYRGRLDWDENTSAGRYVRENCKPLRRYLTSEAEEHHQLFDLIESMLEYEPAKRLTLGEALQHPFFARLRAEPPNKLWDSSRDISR
T1 sequence (P19784 whole entry, looked up): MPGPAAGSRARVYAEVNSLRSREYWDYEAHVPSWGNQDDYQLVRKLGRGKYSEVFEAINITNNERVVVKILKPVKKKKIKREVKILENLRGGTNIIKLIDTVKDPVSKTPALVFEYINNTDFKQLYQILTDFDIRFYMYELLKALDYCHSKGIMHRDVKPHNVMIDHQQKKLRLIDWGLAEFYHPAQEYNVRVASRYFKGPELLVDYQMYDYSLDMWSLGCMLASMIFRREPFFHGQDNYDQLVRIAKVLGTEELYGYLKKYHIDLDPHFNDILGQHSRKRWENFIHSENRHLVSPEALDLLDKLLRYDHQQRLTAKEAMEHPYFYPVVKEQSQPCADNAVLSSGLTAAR
T1 sequence (P67870 whole entry, looked up): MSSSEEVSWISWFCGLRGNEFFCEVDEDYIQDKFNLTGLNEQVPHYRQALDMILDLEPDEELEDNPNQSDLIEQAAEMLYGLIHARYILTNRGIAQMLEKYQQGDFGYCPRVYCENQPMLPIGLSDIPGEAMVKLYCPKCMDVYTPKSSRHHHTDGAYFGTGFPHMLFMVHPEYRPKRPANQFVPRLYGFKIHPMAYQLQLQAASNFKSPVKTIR
T1 sequence (P68400 whole entry, looked up): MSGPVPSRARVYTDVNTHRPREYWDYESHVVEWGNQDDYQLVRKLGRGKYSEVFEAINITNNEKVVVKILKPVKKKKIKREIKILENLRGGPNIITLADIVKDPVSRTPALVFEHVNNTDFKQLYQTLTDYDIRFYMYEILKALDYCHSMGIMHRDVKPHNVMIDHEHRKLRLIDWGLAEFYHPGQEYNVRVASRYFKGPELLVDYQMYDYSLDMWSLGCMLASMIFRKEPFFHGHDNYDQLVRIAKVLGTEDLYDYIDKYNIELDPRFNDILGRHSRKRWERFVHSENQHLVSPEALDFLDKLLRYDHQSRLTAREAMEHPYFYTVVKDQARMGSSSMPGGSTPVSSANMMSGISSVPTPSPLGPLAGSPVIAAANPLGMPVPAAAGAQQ
Sequence of Casein kinase II subunit alpha' (Homo sapiens) (P19784 whole entry, looked up): as the sequence (P19784 whole entry, looked up) above
Sequence of Tyrosine-protein kinase CSK (Homo sapiens) (P41240 2-450 limits assumed): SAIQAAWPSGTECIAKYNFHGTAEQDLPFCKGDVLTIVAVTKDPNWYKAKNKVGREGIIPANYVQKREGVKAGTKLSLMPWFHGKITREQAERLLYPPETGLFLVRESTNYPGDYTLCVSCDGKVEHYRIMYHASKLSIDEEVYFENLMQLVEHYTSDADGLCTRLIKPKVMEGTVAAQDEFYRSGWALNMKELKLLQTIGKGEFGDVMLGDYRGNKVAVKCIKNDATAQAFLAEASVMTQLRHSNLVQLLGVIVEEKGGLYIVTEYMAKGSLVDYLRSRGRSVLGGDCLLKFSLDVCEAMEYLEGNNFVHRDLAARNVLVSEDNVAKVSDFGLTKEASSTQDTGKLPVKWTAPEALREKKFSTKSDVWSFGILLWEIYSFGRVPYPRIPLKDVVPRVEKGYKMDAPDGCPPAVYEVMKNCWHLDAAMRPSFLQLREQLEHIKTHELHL
Sequence of Calcium/calmodulin-dependent protein kinase type II subunit beta (Homo sapiens) (Q13554 whole entry): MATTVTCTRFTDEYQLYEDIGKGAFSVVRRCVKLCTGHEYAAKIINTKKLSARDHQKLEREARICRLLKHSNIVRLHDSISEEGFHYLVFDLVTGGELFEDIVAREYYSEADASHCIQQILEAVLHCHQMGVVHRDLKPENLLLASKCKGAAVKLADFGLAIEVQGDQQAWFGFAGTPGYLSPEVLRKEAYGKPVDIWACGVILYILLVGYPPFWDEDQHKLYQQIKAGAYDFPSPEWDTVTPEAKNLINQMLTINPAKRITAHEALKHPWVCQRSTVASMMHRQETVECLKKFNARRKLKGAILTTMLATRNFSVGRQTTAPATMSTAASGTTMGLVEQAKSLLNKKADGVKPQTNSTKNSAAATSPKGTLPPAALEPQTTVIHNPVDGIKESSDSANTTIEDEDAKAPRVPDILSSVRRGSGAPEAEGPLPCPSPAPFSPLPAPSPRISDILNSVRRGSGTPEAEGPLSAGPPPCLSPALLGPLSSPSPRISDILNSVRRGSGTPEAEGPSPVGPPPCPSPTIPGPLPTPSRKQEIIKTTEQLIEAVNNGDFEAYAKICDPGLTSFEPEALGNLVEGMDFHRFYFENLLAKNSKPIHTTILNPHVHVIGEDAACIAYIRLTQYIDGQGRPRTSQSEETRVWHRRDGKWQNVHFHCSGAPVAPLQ

As to `O=c1cc(N2CCNCC2)oc2c(-c3ccccc3)cccc12`, the residual activity in test [1] turned out to be 79%; in [2] it was 52%; in test [3], 90%; in test [4], 90%; in test [5], 93%; in test [6], 81%. For the same molecule, the residual activity amounted to 100% in [7]; 105% in test [8]; 80% in [9]; 91% in test [10]; 84% in test [11]; 104% in test [12]. Besides, the residual activity in test [13] was found to be 88%; in test [14], 101%; in test [15] it was 77%; in [16] it was 87%.

With `O=C1Nc2ccc(Cl)cc2/C1=C/c1cc(Cl)c(O)c(Cl)c1`, the residual activity in test [1] stood at 41%; in [2], 4%; in [17] it was 92%; in test [3] it was 32%; in test [4], 84%; in [5], 45%. Moreover, the residual activity in [6] was 70%; in test [7], 29%; in test [18] it was 96%; in test [8] it was 96%; in test [9] it was 63%; in test [10], 69%. Moreover, the residual activity in test [11] came out at 23%; in [12], 62%; in [13], 10%; in test [14] it was 69%; in test [15] it was 10%.

On to `O=C(O)/C=C/c1cc(Br)c(Br)c(Br)c1Br`, for which the residual activity in test [1] is 12%; in test [2], -8%; in test [17], 33%; in test [3], 5%; in test [4], 102%; in test [5], 49%. Further, the residual activity in test [6] is 79%; in test [7], 52%; in test [8], 102%; in [9] it was 74%; in test [10], 78%; in test [11] it was 39%. Further, the residual activity in [12] is 98%; in test [13] it was 31%; in test [14] it was 83%; in test [15], 26%; in test [19], 94%; in [16], 80%.

Take `O=C1Cc2c([nH]c3ccc(Br)cc23)-c2ccccc2N1`: the residual activity amounted to 79% in test [1]; 55% in test [2]; 92% in test [3]; 80% in [4]; 56% in [5]; 78% in test [6]. For the same molecule, the residual activity is 67% in [7]; 81% in [20]; 94% in test [8]; 74% in [9]; 81% in test [10]; 57% in [11]. In addition, the residual activity stood at 58% in test [14] and 16% in test [15].

With `Cn1sc(=O)n(Cc2ccccc2)c1=O`, the residual activity in test [1] is 85%; in test [2], 90%; in [6] it was 64%; in test [7], 74%; in test [18], 92%; in [20], 90%. The residual activity in test [8] is 75%; in test [9] it was 67%; in test [10], 92%; in test [11], 83%; in test [14], 98%; in test [15], 90%. Further, the values for the residual activity in test [19] and in test [16] were 73% and 51%, respectively.

Consider `N#Cc1c(NC(=O)c2cccc3ccccc23)sc2c1CCCC2`, for which the residual activity is 97% in test [1]; 99% in [2]; 99% in test [5]; 77% in [6]; 87% in test [7]; 99% in test [20]. The residual activity in [10] worked out at 94%; in test [11], 81%; in [13], 97%; in [15], 88%; in test [16], 87%.

Consider `Nc1ncnc2c1c(-c1ccc(Oc3ccccc3)cc1)cn2C1CCCC1`, for which the residual activity was found to be 79% in test [1]; 105% in [2]; 118% in test [17]; 86% in [3]; 112% in test [4]; 88% in test [5]. The residual activity was 82% in test [6]; 6% in [7]; 0% in [18]; -1% in test [20]; 95% in test [8]; 29% in [9]. Also, the residual activity turned out to be 83% in [10]; 57% in [11]; 72% in [13]; 98% in test [14]; 68% in test [15]; 112% in test [19]. Also, the residual activity in test [16] came out at 85%.

As for `Fc1ccc(-c2nc3n(c2-c2ccncc2)CCS3)cc1`, the residual activity was 99% in test [1]; 98% in test [2]; 97% in test [6]; 86% in [7]; 100% in test [10]; 95% in [11].

As for `O=c1cc(N2CCOCC2)oc2c1ccc1ccccc12`, the residual activity in [1] was 18%; in [2], -1%; in [17], 56%; in test [3] it was 5%; in [4], 98%; in test [5], 45%. The residual activity was 91% in [6]; 103% in [18]; 104% in test [8]; 72% in test [9]; 103% in test [10]; 72% in test [11]. The residual activity worked out at 104% in test [12]; 81% in test [13]; 99% in test [14]; 75% in [15]; 103% in test [16].

Take `O=C(c1ccccc1)c1ccc(N2CCOCC2)cc1O`: the residual activity amounted to 88% in test [1]; 113% in test [2]; 122% in test [17]; 89% in test [6]; 84% in [20]; 95% in test [8]. Also, the residual activity in [9] turned out to be 98%; in test [11] it was 71%; in [13] it was 78%; in [14] it was 100%; in test [15], 76%; in test [19] it was 111%.

For the molecule `CN(C)S(=O)(=O)c1ccc2c(c1)/C(=C/c1cc3c([nH]1)CCCC3)C(=O)N2`, the residual activity in test [1] was 95%; in test [2], 100%; in [3], 94%; in test [4], 69%; in test [5], 71%; in [6], 39%. In addition, the residual activity was determined as 28% in test [7]; 94% in [9]; 71% in [10]; 59% in test [11]; 17% in [12]; 12% in [13]. In addition, the residual activity came to 18% in [14], 13% in test [15], 89% in test [19] and 98% in test [16].

For `CCCC(=O)Oc1ccc2[nH]c(C(=O)c3cc4ccccc4[nH]3)cc2c1`, the residual activity in [1] worked out at 86%; in [2], 106%; in test [17], 132%; in test [3], 98%; in test [4] it was 122%; in test [5], 101%. Besides, the residual activity stood at 81% in [6]; 101% in [18]; 100% in test [20]; 89% in [9]; 86% in [10]; 85% in [11]. Moreover, the residual activity was found to be 99% in test [12], 102% in test [13], 83% in test [15] and 53% in [16].

As to `NC(=O)c1ccc(-c2nc(-c3ccc4c(c3)OCCO4)c(-c3ccccn3)[nH]2)cc1`, the residual activity in test [1] is 95%; in test [2], 97%; in test [6] it was 81%; in [7], 76%; in test [18] it was 119%; in test [20], 91%. For the same molecule, the residual activity in test [8] turned out to be 91%; in [9], 73%; in test [11], 88%; in [14], 100%; in test [15], 98%.
